# Measurements as given in article PMC7862700, “An all-to-all approach to the identification of sequence-specific readers for epigenetic DNA modifications on cytosine”.
# Experiments:
# Test in all cases: DAPPL (digital affinity profiling via proximity ligation, sequencing); 10 mM Tris-HCl pH 7.5, 50 mM NaCl, 1 mM DTT, 4% glycerol, room temperature, 30 min; GST-TFs on glutathione beads, 16-mer random dsDNA library, 0.1% formaldehyde crosslink after washing; high values mean tight binding
# [1] = target: T1, FEV (Homo sapiens, UniProt Q99581 1-238); conditions: protein: recombinant; tags: N-terminal GST; dsDNA, one strand shown
# T1 sequence: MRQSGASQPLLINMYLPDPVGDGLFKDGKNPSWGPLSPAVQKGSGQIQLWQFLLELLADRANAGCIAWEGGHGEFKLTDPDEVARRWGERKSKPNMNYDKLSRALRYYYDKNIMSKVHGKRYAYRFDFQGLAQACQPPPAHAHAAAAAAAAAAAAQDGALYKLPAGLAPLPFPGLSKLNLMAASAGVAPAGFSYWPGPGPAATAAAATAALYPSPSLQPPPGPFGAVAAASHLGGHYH
# Summary of the method: (§1)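 Beads coated with glutathione captured GST-fused human transcription factors that had been expressed in yeast, and the factors were then given DNA barcodes and pooled with a tag-only sample. The pools were incubated with 200 nmole of a random double-stranded 16-mer DNA library in Tris/NaCl/DTT/glycerol buffer for 30 min at room temperature, washed, crosslinked with 0.1% formaldehyde and proximity-ligated with BsaI/T4 ligase at 37 °C for 1 h. PCR amplification and Illumina NextSeq500 sequencing came last. Binding signal is each hexamer's read frequency for a factor divided by its frequency for the tag-only sample.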
# [2] = target: ETV5 (Homo sapiens, UniProt P41161 1-510); conditions: protein: recombinant; tags: N-terminal GST; dsDNA, one strand shown
# Summary of the method: as §1
# [3] = target: HSF1 (Homo sapiens, UniProt Q00613 1-529); conditions: protein: recombinant; tags: N-terminal GST; chain copies: 3; dsDNA, one strand shown
# Summary of the method: as §1
# [4] = target: T2, SPIC (Homo sapiens, UniProt Q8N5J4 1-248); conditions: protein: recombinant; tags: N-terminal GST; dsDNA, one strand shown
# T2 sequence: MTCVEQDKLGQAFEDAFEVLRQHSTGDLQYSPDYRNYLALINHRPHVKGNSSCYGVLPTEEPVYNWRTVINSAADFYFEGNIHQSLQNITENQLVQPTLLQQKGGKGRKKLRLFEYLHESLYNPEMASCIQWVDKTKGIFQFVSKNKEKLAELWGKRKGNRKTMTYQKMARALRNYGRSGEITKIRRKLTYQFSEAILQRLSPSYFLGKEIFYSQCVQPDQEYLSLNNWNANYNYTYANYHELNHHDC
# Summary of the method: as §1
# [5] = target: ELF4 (Homo sapiens, UniProt Q99607 1-663); conditions: protein: recombinant; tags: N-terminal GST; dsDNA, one strand shown
# Summary of the method: as §1
# [6] = target: T3, ELK4 (Homo sapiens, UniProt P28324-2 1-405); conditions: protein: recombinant; tags: N-terminal GST; dsDNA, one strand shown
# T3 sequence: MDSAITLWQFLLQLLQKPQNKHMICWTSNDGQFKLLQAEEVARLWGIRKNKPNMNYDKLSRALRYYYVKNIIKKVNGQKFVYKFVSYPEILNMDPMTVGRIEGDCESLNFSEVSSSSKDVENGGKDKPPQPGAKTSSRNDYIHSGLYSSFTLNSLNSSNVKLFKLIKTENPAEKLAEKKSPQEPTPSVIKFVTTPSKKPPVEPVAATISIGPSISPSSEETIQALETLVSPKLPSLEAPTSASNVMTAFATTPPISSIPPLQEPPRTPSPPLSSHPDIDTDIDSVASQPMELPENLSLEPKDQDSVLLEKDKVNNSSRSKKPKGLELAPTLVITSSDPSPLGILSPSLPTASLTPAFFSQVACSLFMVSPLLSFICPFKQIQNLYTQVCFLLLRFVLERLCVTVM
# Summary of the method: as §1
# [7] = target: T4, ETV2 (Homo sapiens, UniProt O00321 1-342); conditions: protein: recombinant; tags: N-terminal GST; dsDNA, one strand shown
# T4 sequence: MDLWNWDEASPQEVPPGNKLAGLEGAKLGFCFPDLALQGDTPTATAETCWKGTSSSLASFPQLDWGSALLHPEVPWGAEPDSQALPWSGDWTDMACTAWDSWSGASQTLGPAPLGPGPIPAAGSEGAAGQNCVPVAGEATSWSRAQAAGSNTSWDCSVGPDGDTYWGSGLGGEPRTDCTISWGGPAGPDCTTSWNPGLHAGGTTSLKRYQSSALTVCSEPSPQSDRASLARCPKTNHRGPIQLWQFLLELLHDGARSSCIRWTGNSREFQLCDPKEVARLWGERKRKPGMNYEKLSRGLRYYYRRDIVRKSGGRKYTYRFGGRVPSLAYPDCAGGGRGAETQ
# Summary of the method: as §1
# [8] = target: T5, ELF3 (Homo sapiens, UniProt P78545 1-371); conditions: protein: recombinant; tags: N-terminal GST; dsDNA, one strand shown
# T5 sequence: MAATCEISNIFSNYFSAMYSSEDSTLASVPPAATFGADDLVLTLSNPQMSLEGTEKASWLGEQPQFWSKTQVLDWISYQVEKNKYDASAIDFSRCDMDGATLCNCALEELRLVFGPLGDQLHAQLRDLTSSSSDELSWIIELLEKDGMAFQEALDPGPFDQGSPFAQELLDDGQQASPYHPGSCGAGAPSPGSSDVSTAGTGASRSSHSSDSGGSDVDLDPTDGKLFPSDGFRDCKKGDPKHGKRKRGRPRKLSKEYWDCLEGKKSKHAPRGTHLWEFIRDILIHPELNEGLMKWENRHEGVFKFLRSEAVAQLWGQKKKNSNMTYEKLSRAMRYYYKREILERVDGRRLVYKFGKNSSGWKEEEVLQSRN
# Summary of the method: as §1
# [9] = target: CRX (Homo sapiens, UniProt O43186 1-299); conditions: protein: recombinant; tags: N-terminal GST; dsDNA, one strand shown
# Summary of the method: as §1
# [10] = target: ETV1 (Homo sapiens, UniProt P50549 1-477); conditions: protein: recombinant; tags: N-terminal GST; dsDNA, one strand shown
# Summary of the method: as §1
# [11] = target: T6, ERF (Homo sapiens, UniProt P50548 1-548); conditions: protein: recombinant; tags: N-terminal GST; dsDNA, one strand shown
# T6 sequence: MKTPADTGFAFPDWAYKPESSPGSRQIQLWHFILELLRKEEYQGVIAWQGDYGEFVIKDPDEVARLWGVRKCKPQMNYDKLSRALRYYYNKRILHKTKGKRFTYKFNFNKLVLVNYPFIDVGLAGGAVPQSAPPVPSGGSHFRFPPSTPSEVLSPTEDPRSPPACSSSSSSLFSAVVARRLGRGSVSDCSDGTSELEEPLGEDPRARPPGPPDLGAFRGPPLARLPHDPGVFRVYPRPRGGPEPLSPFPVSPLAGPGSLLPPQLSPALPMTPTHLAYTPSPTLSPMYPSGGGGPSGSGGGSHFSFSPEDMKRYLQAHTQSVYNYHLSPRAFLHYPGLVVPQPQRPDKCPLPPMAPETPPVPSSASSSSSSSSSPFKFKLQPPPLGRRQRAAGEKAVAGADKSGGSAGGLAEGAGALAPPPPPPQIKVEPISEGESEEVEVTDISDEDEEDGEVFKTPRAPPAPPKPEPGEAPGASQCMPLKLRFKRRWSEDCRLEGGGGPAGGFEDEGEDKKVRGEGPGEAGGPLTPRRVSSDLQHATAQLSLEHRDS
# Summary of the method: as §1
# [12] = target: T7, ETV3L (Homo sapiens, UniProt Q6ZN32 1-361); conditions: protein: recombinant; tags: N-terminal GST; dsDNA, one strand shown
# T7 sequence: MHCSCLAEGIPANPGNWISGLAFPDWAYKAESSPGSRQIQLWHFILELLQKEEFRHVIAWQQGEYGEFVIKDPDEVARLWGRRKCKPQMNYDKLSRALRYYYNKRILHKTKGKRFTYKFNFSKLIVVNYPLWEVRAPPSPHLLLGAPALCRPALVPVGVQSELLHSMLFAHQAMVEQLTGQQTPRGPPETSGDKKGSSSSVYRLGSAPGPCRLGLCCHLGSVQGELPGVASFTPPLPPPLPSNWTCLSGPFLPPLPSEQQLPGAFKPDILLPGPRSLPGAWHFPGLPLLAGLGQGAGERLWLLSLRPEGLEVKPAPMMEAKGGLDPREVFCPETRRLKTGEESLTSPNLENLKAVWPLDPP
# Summary of the method: as §1
# [13] = target: T8, ETS2 (Homo sapiens, UniProt P15036 1-469); conditions: protein: recombinant; tags: N-terminal GST; dsDNA, one strand shown
# T8 sequence: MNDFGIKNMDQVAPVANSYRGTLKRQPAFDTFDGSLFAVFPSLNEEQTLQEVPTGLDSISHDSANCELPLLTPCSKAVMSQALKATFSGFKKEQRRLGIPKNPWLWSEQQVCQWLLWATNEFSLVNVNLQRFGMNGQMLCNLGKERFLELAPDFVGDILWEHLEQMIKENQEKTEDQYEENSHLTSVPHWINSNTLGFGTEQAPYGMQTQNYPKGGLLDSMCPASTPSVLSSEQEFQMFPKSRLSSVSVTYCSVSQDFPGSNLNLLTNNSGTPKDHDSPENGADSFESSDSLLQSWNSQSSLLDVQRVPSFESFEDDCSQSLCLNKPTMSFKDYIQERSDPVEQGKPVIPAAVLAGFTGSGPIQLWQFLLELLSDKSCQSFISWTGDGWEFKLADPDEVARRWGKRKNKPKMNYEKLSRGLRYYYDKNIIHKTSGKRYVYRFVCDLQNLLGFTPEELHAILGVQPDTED
# Summary of the method: as §1
# [14] = target: T9, SPDEF (Homo sapiens, UniProt O95238 1-335); conditions: protein: recombinant; tags: N-terminal GST; dsDNA, one strand shown
# T9 sequence: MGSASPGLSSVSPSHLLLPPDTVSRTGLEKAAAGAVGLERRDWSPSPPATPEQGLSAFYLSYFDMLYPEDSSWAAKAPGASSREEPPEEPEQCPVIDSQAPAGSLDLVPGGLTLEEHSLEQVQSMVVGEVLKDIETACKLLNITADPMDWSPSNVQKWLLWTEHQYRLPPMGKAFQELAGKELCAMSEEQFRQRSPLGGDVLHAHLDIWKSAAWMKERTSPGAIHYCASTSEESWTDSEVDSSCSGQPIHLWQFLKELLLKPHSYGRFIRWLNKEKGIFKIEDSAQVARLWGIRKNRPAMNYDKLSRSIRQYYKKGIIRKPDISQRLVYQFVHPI
# Summary of the method: as §1
# [15] = target: T10, ETV7 (Homo sapiens, UniProt Q9Y603 1-341); conditions: protein: recombinant; tags: N-terminal GST; dsDNA, one strand shown
# T10 sequence: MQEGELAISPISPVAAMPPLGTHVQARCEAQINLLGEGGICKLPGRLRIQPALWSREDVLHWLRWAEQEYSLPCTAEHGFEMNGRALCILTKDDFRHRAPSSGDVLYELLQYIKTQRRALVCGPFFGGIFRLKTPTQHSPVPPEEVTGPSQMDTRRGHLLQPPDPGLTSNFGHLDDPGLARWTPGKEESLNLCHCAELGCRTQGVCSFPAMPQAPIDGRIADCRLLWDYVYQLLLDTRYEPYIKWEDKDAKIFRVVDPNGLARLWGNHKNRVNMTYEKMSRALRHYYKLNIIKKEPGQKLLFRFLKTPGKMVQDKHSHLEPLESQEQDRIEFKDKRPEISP
# Summary of the method: as §1
# [16] = target: T11, ELF5 (Homo sapiens, UniProt Q9UKW6-2 1-255); conditions: protein: recombinant; tags: N-terminal GST; dsDNA, one strand shown
# T11 sequence: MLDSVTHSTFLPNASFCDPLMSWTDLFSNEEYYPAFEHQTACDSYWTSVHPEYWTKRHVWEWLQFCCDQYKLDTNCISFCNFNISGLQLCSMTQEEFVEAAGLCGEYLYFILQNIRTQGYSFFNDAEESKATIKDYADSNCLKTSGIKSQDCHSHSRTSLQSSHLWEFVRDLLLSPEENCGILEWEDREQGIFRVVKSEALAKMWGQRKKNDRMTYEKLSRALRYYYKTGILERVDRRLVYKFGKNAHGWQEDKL
# Summary of the method: as §1
# [17] = target: T12, ETV3 (Homo sapiens, UniProt P41162-2 1-143); conditions: protein: recombinant; tags: N-terminal GST; dsDNA, one strand shown
# T12 sequence: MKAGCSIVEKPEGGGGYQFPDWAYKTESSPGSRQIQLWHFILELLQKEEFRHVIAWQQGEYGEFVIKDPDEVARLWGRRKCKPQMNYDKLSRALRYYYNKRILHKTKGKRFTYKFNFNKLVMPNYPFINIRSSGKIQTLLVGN
# Summary of the method: as §1
# [18] = target: ETV6 (Homo sapiens, UniProt P41212 1-452); conditions: protein: recombinant; tags: N-terminal GST; dsDNA, one strand shown
# Summary of the method: as §1
# ETV5, sequence (P41161 whole entry): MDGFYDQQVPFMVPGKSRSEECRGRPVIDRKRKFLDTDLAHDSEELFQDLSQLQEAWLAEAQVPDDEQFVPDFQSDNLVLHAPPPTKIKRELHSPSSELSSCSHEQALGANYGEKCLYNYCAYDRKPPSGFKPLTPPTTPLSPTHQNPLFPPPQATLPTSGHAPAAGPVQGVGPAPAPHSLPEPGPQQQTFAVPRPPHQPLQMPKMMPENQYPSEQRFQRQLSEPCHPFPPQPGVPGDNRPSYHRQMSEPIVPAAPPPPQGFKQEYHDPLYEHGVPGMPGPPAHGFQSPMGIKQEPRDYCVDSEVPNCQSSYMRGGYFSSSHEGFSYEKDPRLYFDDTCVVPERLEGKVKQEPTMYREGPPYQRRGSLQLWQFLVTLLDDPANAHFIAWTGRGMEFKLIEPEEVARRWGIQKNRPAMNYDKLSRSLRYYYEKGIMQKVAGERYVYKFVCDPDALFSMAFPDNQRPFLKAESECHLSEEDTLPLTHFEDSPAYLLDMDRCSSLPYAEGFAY
# ETV6, sequence (P41212 whole entry): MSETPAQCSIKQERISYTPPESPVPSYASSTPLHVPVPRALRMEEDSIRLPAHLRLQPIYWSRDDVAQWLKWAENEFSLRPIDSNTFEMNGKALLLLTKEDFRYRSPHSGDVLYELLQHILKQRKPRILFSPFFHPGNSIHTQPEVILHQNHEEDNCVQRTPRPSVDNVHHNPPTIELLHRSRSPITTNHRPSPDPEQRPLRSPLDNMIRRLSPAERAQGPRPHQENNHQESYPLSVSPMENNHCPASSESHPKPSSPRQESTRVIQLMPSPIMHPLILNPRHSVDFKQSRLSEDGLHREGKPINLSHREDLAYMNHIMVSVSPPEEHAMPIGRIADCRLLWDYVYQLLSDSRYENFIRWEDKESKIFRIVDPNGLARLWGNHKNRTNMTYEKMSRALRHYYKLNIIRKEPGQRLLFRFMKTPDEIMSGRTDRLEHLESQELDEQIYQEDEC
# HSF1, sequence (Q00613 whole entry): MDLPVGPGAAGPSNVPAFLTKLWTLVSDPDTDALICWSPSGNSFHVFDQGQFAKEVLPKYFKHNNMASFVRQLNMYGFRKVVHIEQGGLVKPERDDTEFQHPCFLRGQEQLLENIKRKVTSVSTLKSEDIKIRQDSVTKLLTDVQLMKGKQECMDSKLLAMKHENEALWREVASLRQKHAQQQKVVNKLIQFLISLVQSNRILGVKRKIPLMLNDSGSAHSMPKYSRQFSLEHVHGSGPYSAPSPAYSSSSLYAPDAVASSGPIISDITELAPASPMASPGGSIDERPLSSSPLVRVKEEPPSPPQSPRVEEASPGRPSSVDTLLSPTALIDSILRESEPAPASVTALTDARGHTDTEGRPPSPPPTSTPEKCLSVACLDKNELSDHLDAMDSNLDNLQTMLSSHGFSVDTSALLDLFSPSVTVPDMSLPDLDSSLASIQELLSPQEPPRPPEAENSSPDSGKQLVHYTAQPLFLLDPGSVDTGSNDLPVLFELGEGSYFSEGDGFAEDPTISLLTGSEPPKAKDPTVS
# ETV1, sequence (P50549 whole entry): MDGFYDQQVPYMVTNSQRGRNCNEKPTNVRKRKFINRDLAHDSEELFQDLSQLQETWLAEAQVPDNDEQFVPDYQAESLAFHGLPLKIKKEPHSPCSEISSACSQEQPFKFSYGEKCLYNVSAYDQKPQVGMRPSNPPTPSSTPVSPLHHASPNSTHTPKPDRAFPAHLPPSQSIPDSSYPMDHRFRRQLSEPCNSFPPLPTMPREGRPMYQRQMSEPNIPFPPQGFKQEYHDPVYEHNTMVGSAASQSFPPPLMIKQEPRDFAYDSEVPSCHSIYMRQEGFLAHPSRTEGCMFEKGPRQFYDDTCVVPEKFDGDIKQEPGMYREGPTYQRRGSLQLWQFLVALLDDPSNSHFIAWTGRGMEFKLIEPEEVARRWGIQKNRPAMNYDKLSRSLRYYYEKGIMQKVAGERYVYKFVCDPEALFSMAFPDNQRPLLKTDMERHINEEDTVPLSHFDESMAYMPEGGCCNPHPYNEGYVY
# CRX, sequence (O43186 whole entry): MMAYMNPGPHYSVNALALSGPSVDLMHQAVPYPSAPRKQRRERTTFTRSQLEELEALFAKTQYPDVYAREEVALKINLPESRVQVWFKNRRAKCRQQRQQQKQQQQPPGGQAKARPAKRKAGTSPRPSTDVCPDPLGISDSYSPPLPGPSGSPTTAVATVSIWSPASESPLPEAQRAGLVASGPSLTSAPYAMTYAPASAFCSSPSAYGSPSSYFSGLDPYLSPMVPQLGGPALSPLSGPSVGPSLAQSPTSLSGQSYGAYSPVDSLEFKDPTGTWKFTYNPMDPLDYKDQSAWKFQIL
# ELF4, sequence (Q99607 whole entry): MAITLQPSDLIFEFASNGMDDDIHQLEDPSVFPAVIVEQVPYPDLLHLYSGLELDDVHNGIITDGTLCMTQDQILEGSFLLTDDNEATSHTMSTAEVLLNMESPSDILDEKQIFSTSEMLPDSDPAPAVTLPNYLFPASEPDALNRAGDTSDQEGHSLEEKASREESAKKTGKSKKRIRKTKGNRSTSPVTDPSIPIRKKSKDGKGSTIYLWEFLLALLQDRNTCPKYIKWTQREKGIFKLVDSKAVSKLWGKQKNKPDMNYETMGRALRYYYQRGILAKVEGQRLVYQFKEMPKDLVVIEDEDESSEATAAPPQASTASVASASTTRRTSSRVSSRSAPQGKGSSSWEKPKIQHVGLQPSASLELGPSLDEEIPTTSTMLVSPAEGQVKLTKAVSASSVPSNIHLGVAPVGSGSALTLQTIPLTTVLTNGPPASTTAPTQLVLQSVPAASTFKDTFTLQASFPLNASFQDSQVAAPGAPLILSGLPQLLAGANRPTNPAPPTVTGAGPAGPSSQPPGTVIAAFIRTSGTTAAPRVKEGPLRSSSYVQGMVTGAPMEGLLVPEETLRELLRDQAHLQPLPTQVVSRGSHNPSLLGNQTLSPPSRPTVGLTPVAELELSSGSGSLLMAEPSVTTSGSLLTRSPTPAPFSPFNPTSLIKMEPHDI
sequence,measurement,setting,value
CTTCTA,binding signal,[1],"1.4 fold enrichment (6-mer frequency, TF over GST control)"
same,binding signal,[2],"1.46 fold enrichment (6-mer frequency, TF over GST control)"
same,binding signal,[3],"3.31 fold enrichment (6-mer frequency, TF over GST control)"
same,binding signal,[4],"1.28 fold enrichment (6-mer frequency, TF over GST control)"
same,binding signal,[5],"1.38 fold enrichment (6-mer frequency, TF over GST control)"
same,binding signal,[6],"1.53 fold enrichment (6-mer frequency, TF over GST control)"
same,binding signal,[7],"1.49 fold enrichment (6-mer frequency, TF over GST control)"
same,binding signal,[8],"1.42 fold enrichment (6-mer frequency, TF over GST control)"
same,binding signal,[9],"1.87 fold enrichment (6-mer frequency, TF over GST control)"
same,binding signal,[10],"1.49 fold enrichment (6-mer frequency, TF over GST control)"
same,binding signal,[11],"1.5 fold enrichment (6-mer frequency, TF over GST control)"
same,binding signal,[12],"1.35 fold enrichment (6-mer frequency, TF over GST control)"
same,binding signal,[13],"1.53 fold enrichment (6-mer frequency, TF over GST control)"
same,binding signal,[14],"1.3 fold enrichment (6-mer frequency, TF over GST control)"
same,binding signal,[15],"1.43 fold enrichment (6-mer frequency, TF over GST control)"
same,binding signal,[16],"1.39 fold enrichment (6-mer frequency, TF over GST control)"
same,binding signal,[17],"1.2 fold enrichment (6-mer frequency, TF over GST control)"
same,binding signal,[18],"1.4 fold enrichment (6-mer frequency, TF over GST control)"
